HCV inhibitor: HCV inhibition. Potency, µM (titrated, usually from 41.8 µM), inactives show top-dose activity change, negative = inhibition, usual class: inhibitors. hit rate 3.4% among 340,000. Huh7.5.1 HCVcc-Cre infection, luciferase reporter, 44 h; active = well fitted inhibition curve with a large enough effect; inconclusive = small, poorly fitted or top-dose-only effect, or another doubt; inactive = no such curve, though single readings can be large or run the other way
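Infectious HCVcc-Cre (~0.5 moi) was added to cells just after compound, with cells seeded 4 h earlier at 1,000 per well. Luciferase activity after 44 h culture reported infection; substrate was incubated 15 min at room temperature before reading.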
VACV mCherry inh: inhibitors of vaccinia virus infection (mCherry reporter signal); Potency, µM (doses to about 36.5 µM), for inactives: at the top dose activity change, negative = inhibition, most hits filed as inhibitors; hit rate 0.63% among 310,000; Vaccinia virus mCherry reporter infection, fluorescence; calls by dose curve; tested in A549 cells; also: nearly all actives have a fitted effect of over 35% in size
Lassa entry inh: Lassa virus entry inhibition; hit rate 1.2% among 300,000; Potency, µM (highest dose often 37.9 µM), for inactives: top-dose activity change, negative = inhibition, actives largely listed as inhibitors; Lassa virus pseudotype entry inhibition, cell reporter; calls by dose curve; tested in HEK293 cells; also: nearly all actives have a fitted effect of over 50% in size
MARV entry inh: Marburg virus entry inhibition. Marburg virus pseudotyped entry inhibition, cell reporter. hit rate 1.8% among 300,000. Potency, µM (top dose mostly 37.8 µM), for the others: at the top dose activity change, negative = inhibition, most hits filed as inhibitors; calls by dose curve; tested in HEK293 cells
VACV Venus inh: inhibitors of vaccinia virus (Venus reporter) | Vaccinia virus Venus reporter expression, fluorescence | hit rate 0.46% among 330,000 | AID 720580 | Potency, µM (titrated, usually from 36.5 µM), for inactives: at the top dose activity change, negative = inhibition, hits mostly inhibitors; calls by dose curve; tested in A549 cells; also: nearly all actives have a fitted effect of over 30% in size
FMDV antiviral: foot and mouth disease virus antiviral activity. hit rate 1.2% among 410,000. AID 1159524. Potency, µM (doses to about 57.9 µM), without a hit: top-dose activity change, negative = inhibition, hits mostly inhibitors. FMDV antiviral cell-based qHTS; calls by dose curve; tested in HEK293T cells; also: read-out not given here; nearly all actives have a fitted effect of over 45% in size
Numbers without * were called inactive; i = inactive; ? = inconclusive; nt = no result shown; ! = a repeat was not active; [ ] = dose if it differs, or a comment. A selection: hits, their analogues and other compounds. The true share with any hit is near 5.3%. % is scaled to controls: 0 for no effect and ±100 for the full control effect; potency is read from the fitted curve at half-maximal effect.

SMILES	HCV inhibitor	VACV mCherry inh	Lassa entry inh	MARV entry inh	VACV Venus inh	FMDV antiviral
CCCCOc1ccc(C(=O)Nc2ccc(CN3CCOCC3)cc2)cc1	10µM*	nt	nt	nt	nt	?
O=C(CCc1c[nH]c2ccccc12)N/N=C/c1ccc2c(c1)OCO2	13µM*	-14%	?	?	-17%	30%
COc1ccc(-c2csc(NC(=O)C3COc4ccccc4O3)n2)cc1OC (centres undefined)	11µM*	-37%	nt	nt	-19%	?
O=S(=O)(Nc1nc2ccccc2nc1Nc1cccc(S(=O)(=O)N2CCCCC2)c1)c1ccccc1	?	11µM*	?	?	?	?
Cc1ccc(CN2CCSc3ccc(C(=O)N4CCN(c5cccc(C)c5C)CC4)cc32)cc1	nt	-22%	5%[46.1 µM]	-12%[46.1 µM]	-18%	0%
CCn1nc(C(=O)Nc2nc3ccc(C)cc3s2)c2ccccc2c1=O	32µM*	-9%	-23%	-5%	-1%	nt
c1ccc2c(c1)-c1cccc3cncc-2c13	?	-11%	26%	-7%	-6%	-10%
CCOC(=O)c1c(CC(C)C)csc1NC(=O)COC(=O)c1ccc(O)cc1	?	-8%	?	-2%	-2%	35µM*
COc1cc2nc(N3CCCN(C)CC3)nc(Nc3ccncc3)c2cc1OC	nt	-10%	nt	nt	?	nt
O=C(Nc1cccc2c1CCCC2)c1cc([N+](=O)[O-])ccc1Cl	?	-5%[1.46 µM]	?	-24%	-24%	?
Cc1ccc(N=Nc2ccc3ccccc3c2O)cc1	-1%	-8%	4.5µM*	?	5%	7.9µM*
CC1CN(C(=O)Nc2ccc(F)cc2F)CC(C)O1 (centres undefined)	12%	i	0%[46.1 µM]	-1%[46.1 µM]	-9%	1%
NC(=S)N=Nc1c(O)n(Cc2ccc(Br)cc2)c2ccccc12	1µM*	1µM*	?	?	1µM*	0%
COc1cc(NC(=O)OCc2ccccc2)c2ncccc2c1	14µM*	-28%	-5%[46.1 µM]	-19%[46.1 µM]	-21%	-9%
Cc1ccc2c(c1)c1ncnc(N3CCN(c4ccccc4)CC3)c1n2C	11%	nt	?	0%	-9%	20µM*
O=C(N/N=C/c1cc([N+](=O)[O-])ccc1O)c1cc(-c2ccccc2)nc2ccccc12	?	?	8.9µM*	2.5µM*	-10%	-28%
O=C(Nc1cccc(-c2cccc(F)c2)c1)C1CCN(Cc2ccc(CO)o2)CC1	?	nt	nt	nt	nt	5%
CC1(C)Cc2nc3sc4c(SCC(=O)NCc5ccco5)ncnc4c3cc2CO1	14µM*	nt	?	?	?	-27%
O=C(NCCNC(=O)c1cc(OCC(F)(F)F)ccc1OCC(F)(F)F)Nc1cccc(C(F)(F)F)c1	?	nt	?	?	nt	-2%
CCCCN(C(=O)C1CCCC1)c1c(N)n(CCC)c(=O)[nH]c1=O	15%	i	8%	20%	-4%	-11%
OCCN1CCN(Cc2cccc(Oc3ccc(Cl)cc3)c2)CC1	11µM*	-16%	-20%	?	-17%	-1%
CSc1cccc(N2C(=O)C3CCCN3C2=S)c1 (centres undefined)	16%	-2%	-8%[46.1 µM]	1%[46.1 µM]	-2%	-7%
Nc1cccc(-c2cn3ccsc3n2)c1	nt	-6%	-20%[46.1 µM]	nt	-4%	35%
CC(C)(c1ccccc1)c1ccc(OCCN2CCOCC2)cc1	-3%	nt	nt	nt	nt	-28%
Cn1c(=O)c2[nH]c(CCCCCCCCc3nc4ccccc4[nH]3)nc2n(C)c1=O	?	?	11µM*	?	-27%	13µM*
SMILES	HCV inhibitor	VACV mCherry inh	Lassa entry inh	MARV entry inh	VACV Venus inh	FMDV antiviral
O=C1C=C(NCc2ccccc2)c2ccccc2C1=O	?	?	?	?	11µM*	-16%
S=C(Nc1cccc(Cl)c1)N(CCCN1CCCC1)Cc1cccn1Cc1ccc(Cl)cc1	-27%	?	?	?	?	-24%
CCCCCC(=O)Nc1ccc(NC(=O)c2cc3ccccc3o2)c(OC)c1	nt	?	25%[46.1 µM]	nt	?	-20%
Cc1ccc(Nc2nc(N/N=C/c3c[nH]c4ccccc34)nc(N3CCOCC3)n2)cc1	?	?	15µM*	0.21µM*	?	?
C[C@H](NC(=O)c1nc[nH]c1C(=O)NCCCCCNC(=O)OC(C)(C)C)c1ccccc1	?	?	nt	nt	?	40µM*
COc1ccc(OC)c(S(=O)(=O)NC(=O)C2(C)CCN2C(=O)Cc2ccccc2Cl)c1 (centres undefined)	nt	-28%	nt	nt	-23%	-1%
O=C(CN1CCN(C(=O)c2ccc(-c3nc4ccccc4s3)o2)CC1)Nc1ccccc1Cl	11µM*	3%	?	?	6%	-23%
COC(=O)/C=c1\s/c(=C(/C#N)C(=O)N2CCCCC2)n(-c2ccccc2)c1=O	nt	nt	nt	-33%	nt	nt
CC(C)(C)C1COc2ccccc2N1C(=O)c1ccccc1Cl (centres undefined)	-26%	nt	nt	nt	nt	?
CCC(CO)Oc1cc(NCc2cccc(C(F)(F)F)c2)c2ncn(C(C)C)c2c1 (centres undefined)	?	-23%	nt	nt	-12%	-18%
CCN(CC)S(=O)(=O)c1cc(NC(=O)C(C)N2CC=C(c3ccccc3)CC2)ccc1C (centres undefined)	11µM*	?	16µM*	?	-29%	?
CCn1c2ccc(F)cc2c2nnc(SCCN3CCCCC3)nc21	14µM*	-4%	13%[46.1 µM]	?	-21%	-25%
c1ccc(-c2nc3ccccc3[nH]2)cc1	-26%	-15%	nt	nt	-15%	34%
Cn1c(Sc2ccc(Cl)cc2)c(C=O)c2ccccc21	10µM*	nt	-23%	-28%	-14%	?
COc1ccc(CC(=O)Nc2cc(S(=O)(=O)Nc3ccc(OC)cc3)ccc2OC)cc1	13µM*	nt	nt	nt	nt	-24%
Cc1cccc(NS(=O)(=O)c2ccc3c(c2)n(C)c(=O)n3C)c1C	nt	-22%	-28%[46.1 µM]	nt	-22%	-7%
COc1ccc(C(=O)C(CN2CCOCC2)c2ccccc2)cc1F (centres undefined)	?	10µM*	?	8.9µM*	13µM*	?
CCN(CC)C(=O)Cn1c(=O)n(Cc2ccc(C(=O)NCc3ccc(C)cc3)cc2)c(=O)c2ccccc21	nt	-3%	-8%[46.1 µM]	19%[46.1 µM]	-5%	11%
Cn1c(-c2ccccc2)c(C(=O)CCl)c2ccccc21	5.6µM*	-27%	-27%	?	-22%	10µM*
C=C(C)COc1ccc(-c2[nH]ncc2-c2ccc(OC)cc2)c(O)c1	-14%	nt	nt	nt	nt	-13%
Cc1ccccc1-c1nc(CN(C)C(C)c2ccon2)c(C)o1 (centres undefined)	-24%	-2%	13%	-1%[46.1 µM]	-6%	27%
COC(=O)c1c(NC(=O)COC(=O)c2ccc(O)cc2)sc2c1CCCCC2	3.2µM*	?	-25%[46.1 µM]	4%[46.1 µM]	-9%	-20%
CN1C(=O)/C(=C\C(=O)c2cccs2)c2ccccc21	13%	i	-10%	?	-5%	22µM*
CCCCn1c(SCC(=O)N2CCC(C)CC2)nc2ccsc2c1=O	-27%	nt	14%	8.2µM*	nt	?
Cc1cccc(CS(=O)(=O)c2nnc([C@H](Cc3ccccc3)NC(=O)OC(C)(C)C)o2)c1	?	nt	-10%	16µM*	nt	32µM*
O=C(Nc1ccccc1C(=O)N1CCCC1)c1ccc(Cl)c([N+](=O)[O-])c1	8%	-12%	12%	-4%[46.1 µM]	5%	2%
CC(=O)N1CCC[C@H]1C(=O)NCC1Cc2cc(C)cc(-c3ccc(Cl)cc3)c2O1 (some centres undefined)	nt	-17%	nt	nt	-10%	-4%

Source: PubChem
